# In PubChem BioAssay (EPA / NIEHS):
# Several values for one entry are separate records, joined by “and”; a condition that tells them apart may be missing. Equal entries are not always repeated. Where a structure was tested more than once in an assay, its records may differ in their call. Activity calls are given as the source filed them. Rule for the calls: active = hit-call score of the fitted dose curve at least 0.9, where 1 is the maximum; inactive = score below 0.9.
# Key:
# [1] = target: CCAAT/enhancer-binding protein beta (Homo sapiens) (UniProt P17676); experiment: ATG_C_EBP_CIS: Attagene CIS-FACTORIAL HepG2 Assay for human CCAAT/Enhancer Binding Protein (C/EBP) beta (AID 2282927); settings: HepG2 Attagene cis-factorial transcription factor reporter; actives raise or lower the signal
# Sequence of CCAAT/enhancer-binding protein beta (Homo sapiens) (P17676 whole entry, looked up): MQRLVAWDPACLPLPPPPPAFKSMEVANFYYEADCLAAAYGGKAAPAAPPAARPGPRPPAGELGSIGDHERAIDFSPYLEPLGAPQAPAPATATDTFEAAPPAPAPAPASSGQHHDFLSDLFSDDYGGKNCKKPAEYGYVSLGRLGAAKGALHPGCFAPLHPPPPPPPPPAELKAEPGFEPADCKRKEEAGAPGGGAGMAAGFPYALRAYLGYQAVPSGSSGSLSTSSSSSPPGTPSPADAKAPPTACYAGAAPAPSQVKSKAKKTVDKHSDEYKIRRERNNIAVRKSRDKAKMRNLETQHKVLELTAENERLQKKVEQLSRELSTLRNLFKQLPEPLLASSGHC
# Summary of the method: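 Following a 24 h incubation with test chemical, transfected HepG2 cells yielded RNA whose reporter transcripts were quantified by RT-PCR and fluorescent capillary electrophoresis, with DMSO serving as baseline for bidirectional fitting.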
# [2] = ATG_DR4_LXR_CIS: Attagene CIS-FACTORIAL HepG2 Assay for human Liver X Receptor (LXR), DR4 submotif (AID 2282929); settings: HepG2 Attagene DR4 cis-reporter, mRNA transcription; AC50: actives raise or lower the signal unless noted; outcome: actives raise or lower the signal unless noted
# Summary of the method: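 Measures endogenous transcription factor activity via a DR4-driven reporter transcript in human HepG2 cells. Compounds incubated 24 h; mRNA quantified by RT-PCR and capillary electrophoresis, analysed as gain or loss of signal versus DMSO.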
# [3] = ATG_AP_1_CIS: Attagene CIS-FACTORIAL HepG2 Assay for human Activator Protein 1 (AP-1) (AID 2282931); settings: HepG2 Attagene cis-factorial AP-1 reporter mRNA; actives raise or lower the signal
# Summary of the method: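 Bidirectional concentration-response fitting against DMSO controls. Underlying signal: reporter mRNA from cis-promoter constructs in transiently transfected HepG2, measured after 24 h by RT-PCR and capillary electrophoresis.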
# [4] = ATG_AP_2_CIS: Attagene CIS-FACTORIAL HepG2 Assay for human Activator Protein 2 (AP-2) (AID 2282932); settings: HepG2 AP-2 cis-reporter, Attagene transcription factor profiling; AC50: actives raise or lower the signal unless noted; outcome: actives raise or lower the signal unless noted
# Summary of the method: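 Cells (HepG2) transfected with promoter-driven reporter constructs, treated 24 h. Total RNA reverse-transcribed, reporter cDNA PCR-amplified, FAM-labelled by primer extension, digested, resolved by capillary electrophoresis. Activity fitted both directions versus DMSO.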
# [5] = ATG_BRE_CIS: Attagene CIS-FACTORIAL HepG2 Assay for human Bone Morphogenetic Protein (BMP) Response Element (BRE) (AID 2282933); settings: HepG2 BMP response element reporter, Attagene transcription factor profiling; actives raise or lower the signal
# Summary of the method: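 Multiplexed cis-reporter assay, HepG2, 24 h exposure. mRNA from reporter units quantified via RT-PCR/CE; DMSO baseline; bidirectional curve fit.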
# [6] = target: Retinoic acid receptor alpha (Homo sapiens) (UniProt P10276); experiment: ATG_DR5_RAR_CIS: Attagene CIS-FACTORIAL HepG2 Assay for human Retinoic Acid Receptor Alpha (RARE), DR5 submotif (AID 2282934); settings: HepG2 Attagene cis-factorial RARE DR5 reporter, mRNA; actives raise or lower the signal;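 for AC50: reporter responds to endogenous RAR alpha beta and gamma in HepG2 not RARA alone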
# Sequence of Retinoic acid receptor alpha (Homo sapiens) (P10276 whole entry, looked up): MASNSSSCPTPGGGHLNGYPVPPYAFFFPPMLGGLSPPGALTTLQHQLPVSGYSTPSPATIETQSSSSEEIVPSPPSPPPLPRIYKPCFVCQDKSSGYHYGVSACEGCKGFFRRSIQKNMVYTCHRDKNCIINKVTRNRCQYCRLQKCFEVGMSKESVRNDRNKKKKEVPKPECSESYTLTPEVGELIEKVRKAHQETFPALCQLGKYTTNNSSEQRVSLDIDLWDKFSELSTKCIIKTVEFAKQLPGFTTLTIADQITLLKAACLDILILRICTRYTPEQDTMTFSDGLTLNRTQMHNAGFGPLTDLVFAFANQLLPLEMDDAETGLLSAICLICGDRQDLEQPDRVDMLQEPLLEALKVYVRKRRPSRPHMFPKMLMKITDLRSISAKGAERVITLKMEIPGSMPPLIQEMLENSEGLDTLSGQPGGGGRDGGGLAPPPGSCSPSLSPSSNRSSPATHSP
# Summary of the method: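 Endpoint fitted in both directions relative to DMSO as negative control. It reflects DR5 cis-element reporter mRNA induction in transiently transfected HepG2 cells, measured 24 h after dosing through RT-PCR and fluorescent capillary electrophoresis.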
# [7] = target: Transcription factor E2F1 (Homo sapiens) (UniProt Q01094); experiment: ATG_E2F_CIS: Attagene CIS-FACTORIAL HepG2 Assay for human E2F Transcription Factor 1 (AID 2282935); settings: HepG2 Attagene cis-reporter, E2F reporter RNA transcripts; actives raise or lower the signal
# Sequence of Transcription factor E2F1 (Homo sapiens) (Q01094 whole entry, looked up): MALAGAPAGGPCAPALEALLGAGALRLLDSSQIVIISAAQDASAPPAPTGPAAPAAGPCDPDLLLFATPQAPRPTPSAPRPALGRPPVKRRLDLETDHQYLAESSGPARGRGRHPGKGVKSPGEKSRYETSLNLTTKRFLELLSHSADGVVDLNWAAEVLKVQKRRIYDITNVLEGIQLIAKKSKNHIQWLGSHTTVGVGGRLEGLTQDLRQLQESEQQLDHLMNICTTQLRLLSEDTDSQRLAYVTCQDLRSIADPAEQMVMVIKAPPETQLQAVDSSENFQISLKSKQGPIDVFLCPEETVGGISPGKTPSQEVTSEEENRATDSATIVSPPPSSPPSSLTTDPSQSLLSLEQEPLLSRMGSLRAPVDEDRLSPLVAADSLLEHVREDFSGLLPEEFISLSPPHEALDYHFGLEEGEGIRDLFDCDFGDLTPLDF
# Summary of the method: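 First, HepG2 cells were transfected with reporter transcription units. Next, they were dosed for 24 h. Then RNA was isolated, converted to cDNA, PCR-amplified, FAM-labeled, HpaI-digested and analyzed by capillary electrophoresis.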
# [8] = ATG_E_Box_CIS: Attagene CIS-FACTORIAL HepG2 Assay for human Enhancer Box (E-box) (AID 2282936); settings: HepG2 E-box cis-reporter transcription, actives raise or lower the signal
# Summary of the method: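 Endogenous transcription factor activity was sensed in human HepG2 liver cells through transfected cis-promoter reporter units. After 24 h of dosing, total RNA was reverse-transcribed and reporter cDNA resolved by capillary electrophoresis.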
# [9] = ATG_EGR_CIS: Attagene CIS-FACTORIAL HepG2 Assay for human Early Growth Response 1 (EGR1) (AID 2282938); settings: HepG2 Attagene CIS-FACTORIAL EGR reporter mRNA; actives raise or lower the signal
# Summary of the method: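 Cell-based multiplex transcription assay: HepG2 carrying transfected cis-element reporter units, 24 h chemical treatment. Fluorescence from capillary electrophoresis of RT-PCR products gives mRNA levels; fitting is bidirectional relative to DMSO.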
# [10] = ATG_Ets_CIS: Attagene CIS-FACTORIAL HepG2 Assay for human Erythroblast Transformation Specific (ETS) (AID 2282941); settings: HepG2 ETS cis-reporter transcription; AC50: actives raise or lower the signal unless noted; outcome: actives raise or lower the signal unless noted
# Summary of the method: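 RT-PCR/capillary electrophoresis fluorescence read-out of reporter mRNA; HepG2 transient multi-reporter transfection; 24 h compound exposure; gain or loss of signal fitted bidirectionally relative to DMSO.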
# [11] = target: Hepatocyte nuclear factor 3-beta (Homo sapiens) (UniProt Q9Y261); experiment: ATG_FoxA2_CIS: Attagene CIS-FACTORIAL HepG2 Assay for human Forkhead box A2 (FOXA2) (AID 2282942); settings: HepG2 cis-reporter transcription factor activity, 24 h; actives raise or lower the signal
# Sequence of Hepatocyte nuclear factor 3-beta (Homo sapiens) (Q9Y261 whole entry, looked up): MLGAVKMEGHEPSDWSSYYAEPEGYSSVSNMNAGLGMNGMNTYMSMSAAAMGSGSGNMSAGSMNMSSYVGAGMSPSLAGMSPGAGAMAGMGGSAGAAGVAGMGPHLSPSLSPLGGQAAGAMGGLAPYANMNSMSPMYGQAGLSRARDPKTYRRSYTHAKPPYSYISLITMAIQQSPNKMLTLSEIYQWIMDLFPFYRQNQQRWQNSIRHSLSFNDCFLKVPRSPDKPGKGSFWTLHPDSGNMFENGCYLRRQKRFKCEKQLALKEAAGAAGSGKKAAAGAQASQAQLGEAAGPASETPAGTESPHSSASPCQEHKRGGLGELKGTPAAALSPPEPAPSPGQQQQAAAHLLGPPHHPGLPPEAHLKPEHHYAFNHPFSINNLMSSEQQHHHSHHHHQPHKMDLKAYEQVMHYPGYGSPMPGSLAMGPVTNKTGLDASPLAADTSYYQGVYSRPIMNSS
# Summary of the method: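 In transiently transfected human HepG2 cells, promoter-driven reporter mRNA levels after 24 h chemical exposure are determined via RT-PCR with capillary electrophoresis. DMSO serves as baseline for bidirectional fitting.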
# [12] = ATG_GLI_CIS: Attagene CIS-FACTORIAL HepG2 Assay for human Zinc Finger Protein GLI1 (AID 2282945); settings: HepG2, Attagene cis-factorial reporter mRNA, GLI element; actives raise or lower the signal
# Summary of the method: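 HepG2 cells transiently transfected with cis-promoter multiplexed reporter units report endogenous transcription factor activity. After 24 h chemical exposure, reporter mRNA was quantified by RT-PCR, 6-FAM labelling, HpaI digestion and capillary electrophoresis, with bidirectional fitting against DMSO.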
# [13] = target: Aryl hydrocarbon receptor (Homo sapiens) (UniProt P35869); experiment: ATG_Ahr_CIS: Attagene CIS-FACTORIAL HepG2 Assay for human Aryl Hydrocarbon Receptor (Ahr) (AID 2282930); settings: HepG2 AhR cis-factorial reporter transcription; actives raise or lower the signal
# Sequence of Aryl hydrocarbon receptor (Homo sapiens) (P35869 whole entry, looked up): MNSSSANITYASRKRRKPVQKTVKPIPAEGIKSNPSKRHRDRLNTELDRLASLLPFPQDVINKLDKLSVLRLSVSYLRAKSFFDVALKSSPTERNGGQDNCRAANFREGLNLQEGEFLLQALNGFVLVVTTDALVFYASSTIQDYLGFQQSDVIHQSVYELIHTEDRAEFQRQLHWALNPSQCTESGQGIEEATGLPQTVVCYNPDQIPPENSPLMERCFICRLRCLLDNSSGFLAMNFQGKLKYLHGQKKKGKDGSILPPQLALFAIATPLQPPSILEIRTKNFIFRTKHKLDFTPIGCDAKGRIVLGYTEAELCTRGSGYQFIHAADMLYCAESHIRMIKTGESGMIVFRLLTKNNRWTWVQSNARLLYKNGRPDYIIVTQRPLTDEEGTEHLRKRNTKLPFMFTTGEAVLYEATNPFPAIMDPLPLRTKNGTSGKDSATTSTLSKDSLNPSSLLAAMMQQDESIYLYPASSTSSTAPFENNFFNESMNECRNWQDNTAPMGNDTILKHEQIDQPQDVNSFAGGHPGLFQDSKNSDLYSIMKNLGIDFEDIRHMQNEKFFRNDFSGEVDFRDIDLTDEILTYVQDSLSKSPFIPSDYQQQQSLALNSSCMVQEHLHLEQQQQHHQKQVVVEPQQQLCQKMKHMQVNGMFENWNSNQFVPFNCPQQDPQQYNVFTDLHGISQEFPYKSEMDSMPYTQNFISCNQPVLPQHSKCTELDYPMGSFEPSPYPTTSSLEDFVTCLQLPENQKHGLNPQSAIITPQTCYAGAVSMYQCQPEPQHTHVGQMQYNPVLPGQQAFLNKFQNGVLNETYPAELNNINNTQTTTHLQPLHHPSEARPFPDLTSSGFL
# Summary of the method: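 Values derive from bidirectional fitting against DMSO negative control. Underlying signal: cis-element reporter mRNA in transiently transfected HepG2, harvested 24 h post-dose and measured by RT-PCR plus capillary electrophoresis.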
# [14] = ATG_M_61_CIS: Attagene CIS-FACTORIAL HepG2 Assay for M61 Transcription Factor (Internal Marker) (AID 2282937); settings: HepG2 Attagene CIS-FACTORIAL M61 internal marker reporter; actives raise or lower the signal
# Summary of the method: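 Fluorescence from labelled cDNA fragments, separated by capillary electrophoresis, quantifies reporter induction. HepG2 cells bearing transiently transfected cis-promoter MRTUs were incubated with test chemical for 24 h; DMSO defined baseline for gain/loss fitting.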
# [15] = ATG_M_19_CIS: Attagene CIS-FACTORIAL HepG2 Assay for M19 Transcription Factor (Internal Marker) (AID 2282939); settings: HepG2 Attagene CIS-FACTORIAL M19 internal marker reporter; actives raise or lower the signal
# Summary of the method: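 Signals come from fluorescence of labelled reporter-specific PCR fragments resolved by capillary electrophoresis, following 24 h treatment of HepG2 cells transfected with cis-promoter reporter units; activity was fitted in both directions relative to DMSO.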
# [16] = ATG_ERE_CIS: Attagene CIS-FACTORIAL HepG2 Assay for Estrogen Response Element (ERE) (AID 2282940); settings: HepG2 ERE cis-reporter, Attagene RNA transcript; actives raise or lower the signal
# Summary of the method: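 Fluorescence of capillary-separated, FAM-labelled reporter cDNA fragments indicates reporter mRNA levels in HepG2 cells exposed to chemicals for 24 h. Transient transfection with cis-regulated units; data fitted in both directions against DMSO.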
# [17] = ATG_FoxO_CIS: Attagene CIS-FACTORIAL HepG2 Assay for human Forkhead box O (FoxO) (AID 2282943); settings: HepG2 Attagene cis-reporter, FoxO element, mRNA; actives raise or lower the signal
# Summary of the method: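 Values reflect reporter mRNA induction or loss in HepG2 cells 24 h post-dosing, fitted bidirectionally with DMSO as negative control and baseline. Detection used RT-PCR and fluorescence capillary electrophoresis.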
# [18] = ATG_GATA_CIS: Attagene CIS-FACTORIAL HepG2 Assay for human GATA Binding Protein (AID 2282944); settings: HepG2 GATA cis-element reporter, Attagene multiplex mRNA; actives raise or lower the signal
# Summary of the method: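 After transfecting HepG2 cells with multiple cis-regulated reporter units, chemicals are dosed for 24 h; isolated RNA undergoes RT-PCR and fluorescent labeling before capillary electrophoresis, with activity expressed against DMSO.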
# [19] = target: Bile acid receptor (Homo sapiens) (UniProt Q96RI1); experiment: ATG_IR1_CIS: Attagene CIS-FACTORIAL HepG2 Assay for human Nuclear Receptor Subfamily 1 Group H Member 4 (NR1H4), IR1 submotif (AID 2282946); settings: IR1 reporter transcription, actives raise or lower the signal
# Sequence of Bile acid receptor (Homo sapiens) (Q96RI1 whole entry, looked up): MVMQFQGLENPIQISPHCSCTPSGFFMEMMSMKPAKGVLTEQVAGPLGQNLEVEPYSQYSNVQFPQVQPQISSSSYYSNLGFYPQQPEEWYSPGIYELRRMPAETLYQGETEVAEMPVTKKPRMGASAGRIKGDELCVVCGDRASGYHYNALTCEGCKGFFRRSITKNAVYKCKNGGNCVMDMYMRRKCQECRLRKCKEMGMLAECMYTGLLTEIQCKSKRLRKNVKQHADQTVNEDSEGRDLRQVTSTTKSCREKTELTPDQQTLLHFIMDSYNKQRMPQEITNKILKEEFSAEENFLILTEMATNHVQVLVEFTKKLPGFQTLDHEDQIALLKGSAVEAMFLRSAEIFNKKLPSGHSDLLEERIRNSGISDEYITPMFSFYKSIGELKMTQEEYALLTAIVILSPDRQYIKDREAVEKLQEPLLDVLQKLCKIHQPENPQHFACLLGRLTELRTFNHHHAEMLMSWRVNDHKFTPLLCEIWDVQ
# Summary of the method: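 Readout: reporter transcript levels by RT-PCR with fluorescent capillary electrophoresis, from HepG2 cells transiently transfected with multiplexed cis-regulated reporters and dosed 24 h. Gain- or loss-of-signal fitted versus DMSO negative control.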
# [20] = ATG_CMV_CIS: Attagene CIS-FACTORIAL HepG2 Assay for human CMV (Internal Marker) (AID 2282928); settings: HepG2 CMV promoter reporter, transcription factor profiling; actives raise or lower the signal;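 note: endpoint acts as a background internal control marker rather than a target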
# Summary of the method: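 Readout: fluorescent reporter cDNA fragments separated by capillary electrophoresis after RT-PCR and HpaI cut. Cells: HepG2 carrying transfected cis-promoter reporter constructs, dosed 24 h. Endpoint serves as background internal-marker control, fit bidirectionally versus DMSO.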
smiles,measurement,setting,value
CC(C)c1c(C(=O)Nc2ccccc2)c(-c2ccccc2)c(-c2ccc(F)cc2)n1CC[C@@H](O)C[C@@H](O)CC(=O)O,outcome,[1],inactive
same,AC50,[2],136 µM (active) and 42.6 µM (active)
same,outcome,[3],inactive
same,outcome,[4],inactive
same,outcome,[5],inactive
same,AC50,[6],161 µM (active)
same,outcome,[6],inactive
same,outcome,[7],inactive
same,AC50,[8],28.2 µM (active)
same,outcome,[8],inactive
same,AC50,[9],94.5 µM (active) and 28.3 µM (active)
same,outcome,[10],inactive
same,outcome,[11],inactive
same,outcome,[12],inactive
COc1cccc(O)c1,outcome,[1],inactive
same,outcome,[2],inactive
same,outcome,[13],inactive
same,outcome,[3],inactive
same,outcome,[4],inactive
same,outcome,[5],inactive
same,outcome,[6],inactive
same,outcome,[7],inactive
same,outcome,[8],inactive
same,outcome,[14],inactive
same,outcome,[9],inactive
same,outcome,[15],inactive
same,outcome,[16],inactive
same,outcome,[11],inactive
same,outcome,[17],inactive
same,outcome,[18],inactive
same,outcome,[19],inactive
COC(=O)C(F)(F)C(F)(F)C(F)(F)F,outcome,[1],inactive
same,outcome,[2],inactive
same,outcome,[13],inactive
same,outcome,[3],inactive
same,outcome,[4],inactive
same,outcome,[5],inactive
same,outcome,[6],inactive
same,outcome,[7],inactive
same,outcome,[8],inactive
same,outcome,[14],inactive
same,outcome,[9],inactive
same,outcome,[15],inactive
same,outcome,[16],inactive
same,outcome,[11],inactive
same,outcome,[17],inactive
same,outcome,[18],inactive
same,outcome,[19],inactive
NCCN,outcome,[1],inactive
same,outcome,[2],inactive
same,outcome,[13],inactive
same,outcome,[3],inactive
same,outcome,[4],inactive
same,outcome,[5],inactive
same,outcome,[8],inactive
same,outcome,[9],inactive
same,outcome,[16],inactive
same,outcome,[10],inactive
same,outcome,[11],inactive
same,outcome,[17],inactive
same,outcome,[18],inactive
same,outcome,[12],inactive
CCOC(C)=O,outcome,[1],inactive
same,outcome,[20],inactive
same,outcome,[2],inactive
same,outcome,[3],inactive
same,outcome,[5],inactive
same,outcome,[7],inactive
same,outcome,[8],inactive
same,outcome,[9],inactive
same,outcome,[15],inactive
same,outcome,[16],inactive
same,outcome,[10],inactive
same,outcome,[11],inactive
same,outcome,[17],inactive
same,AC50,[18],100 µM (active)
same,outcome,[18],inactive
same,outcome,[12],inactive
CN(Cc1cnc2nc(N)nc(N)c2n1)c1ccc(C(=O)N[C@@H](CCC(=O)O)C(=O)O)cc1,outcome,[1],inactive
same,outcome,[20],inactive
same,outcome,[2],inactive
same,outcome,[3],inactive
same,outcome,[4],inactive
same,outcome,[5],inactive
same,outcome,[7],inactive
same,outcome,[8],inactive
same,outcome,[9],inactive
same,outcome,[15],inactive
same,outcome,[16],inactive
same,outcome,[10],inactive
same,outcome,[11],inactive
same,outcome,[18],inactive
same,outcome,[12],inactive
same,outcome,[19],inactive
CCOC=O,outcome,[1],inactive
same,outcome,[2],inactive
same,outcome,[13],inactive
same,outcome,[3],inactive
same,outcome,[4],inactive
same,outcome,[5],inactive
same,outcome,[7],inactive
same,outcome,[8],inactive
same,outcome,[14],inactive
same,outcome,[9],inactive
same,outcome,[15],inactive
same,AC50,[16],59.3 µM (active)
same,outcome,[10],inactive
same,outcome,[11],inactive
same,outcome,[17],inactive
same,outcome,[18],inactive
same,outcome,[12],inactive
same,outcome,[19],inactive
Clc1ccc(Nc2nnc(Cc3ccncc3)c3ccccc23)cc1,outcome,[1],inactive
same,outcome,[2],inactive
same,outcome,[13],inactive
same,AC50,[3],42 µM (active)
same,outcome,[4],inactive
same,outcome,[5],inactive
same,outcome,[6],inactive
same,outcome,[7],inactive
same,outcome,[8],inactive
same,outcome,[14],inactive
same,AC50,[9],16 µM (active)
same,outcome,[16],inactive
same,outcome,[10],inactive
same,outcome,[11],inactive
same,outcome,[18],inactive
same,outcome,[12],inactive
same,outcome,[19],inactive
